Results taken from PubChem BioAssay (NCATS).
A number with no mark means an inactive call. Inconclusive results are not listed. Entries that show only a call come without a potency. Calls of active or inactive are those of the source. Calls come from the whole dose curve; as a rule, active = well fitted curve in the direction sought with a large enough effect; inconclusive = small, poorly fitted or top-dose-only effect, or another doubt; inactive = no such curve, though single readings can be large; an effect the other way counts as inactive or inconclusive.

What was measured:
[1] = target: Calcium and integrin-binding protein 1 (Homo sapiens) (UniProt Q99828); assay: Primary qHTS for Identification of Calcium Integrin Binding Protein 1 (CIB1) Competitor (AID 1508620); note: potency is the fitted concentration of half-maximal effect
Method in brief: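 Fluorescence polarization competition: CIB1-GST (1 uM final) preincubated with compound 15 min at room temperature, then FITC-labeled alphaIIb peptide (100 nM final) added for another 15 min. Polarization read at Ex 480/Em 540.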

[2] = target: Protein phosphatase 1D (Homo sapiens) (UniProt O15297); assay: Rhodamine-PBP qHTS Assay for Modulators of WT P53-Induced Phosphatase 1 (WIP1) (AID 1347425)
Method in brief: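 The read-out is the change in Rhodamine-PBP fluorescence (f1 - f0, ex 525/em 598 nm) as Pi is released, read each minute for 11 min. Final reaction: 5 nM WIP1, 10 uM phosphopeptide VEPPL-pS-QETFS, 10 uM Rh-PBP, 50 mM Tris-HCl pH 7.5, 30 mM MgCl2. Compound was preincubated with enzyme for 1 hour at room temperature.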

[3] = Primary qHTS for inhibitors of La Crosse Virus (LACV) - induced cell death in SH-SY5Y cells (AID 1508616);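 note: top concentration of the series differs between compounds; higher means more rescue of cells from virus-induced death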
Excerpt: Assay Provider: Karin Peterson Ph.D.
National Institute of Allergy and Infection Diseases, National Institute of Health
La Crosse Virus (LACV) is a California serogroup mosquito-borne arbovirus, family Peribunyaviridae, which is an endemic pathogen in North America and can induce a rare, life-threatening neurological disease in children. LACV was first isolated in the early 1960s, from a summer "rural encephalitis" case in La Crosse, Wisconsin, USA. Since then, LACV encephalitis cases have been found in more than twenty states, with most cases in the Mississippi and Ohio River basins. The life cycle of LACV is maintained between the vector, the eastern tree-hole mosquito Aedes triseriatus, and vertebrate hosts including eastern gray squirrels (Sciurus carolinensis) and chipmunks (Tamiasstriatus grinseus). […] Most LACV infections in humans are asymptomatic or induce mild clinical symptoms of fever, headache, lethargy and vomiting. However, in some cases LACV can cause severe neuroinvasive disease, including encephalitis, meningitis, and meningoencephalitis, requiring hospitalization. To date, there is neither a licensed vaccine nor a Food and Drug Administration (FDA) approved antiviral therapy available to prevent or treat LACV encephalitis. The primary treatment for viral encephalitis is palliative care due to the lack of therapeutics. In the current study, we conducted a screen of 4,096 FDA approved and bioactive small molecules against LACV, by screening for rescue of LACV-induced cell death in SH-SY5Y cells.
LACV-induced cytopathicity assay
SEQUENCE No. (1,2, 3, etc.); […] (e.g., Cells, Incubation, Reagent, etc.); VALUE and DESCRIPTION.
1. Reagent; 2 uL; Cell solution.
3. Compounds; 23nL; Compound library
4. Reagent; 12 uL; LACV virus
6. Reagent; 24 uL; ATPLite (PerkinElmer)
7. Time; 5 min; Room temperature
8. Detection; Luminescence; View
NOTES (numbers refer to sequence above)
1. Seed 6000 SH-SY5Y cells (ATCC CRL-2266) in 2 microL/well media (DMEM/F12 10% FBS, 1x L-Glutamine, 1x Pyruvate, 1x NEAA, 1x Pen/Strep) in 384-well assay plates (tissue culture treated, white, solid bottom).
2. Incubate at 37 degrees C with 5% CO2 for 24 hr.
3. Dispense 23 nL/well compounds in DMSO via pin transfer.
4. Dispense 12 microL/well of LACV (LACV/human/1978) in media at 0.01 MOI.
5. Incubate at for 6 days at 37C 5% CO2
6. Dispense 24 microL/well of ATPLite 1step Luminescence assay system (PerkinElmer).
7. Incubate for 5 min at room temperature.
8. Read luminescence signal (Viewlux plate reader, PerkinElmer). Data was normalized with DMSO control wells containing LACV as 0%, and DMSO control wells without virus as 100%.

[4] = Counterscreen qHTS for small molecule stabilizers of the endoplasmic reticulum resident proteome: GLuc-NoTag assay (AID 1508627); note: potency is the fitted concentration of half-maximal effect
Method in brief: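 SH-SY5Y cells stably expressing constitutively secreted GLuc (no SERCaMP tag) were pre-incubated 5 h, treated with compound for 19 h, then 100 nM thapsigargin for 4 h at 37C; medium GLuc read by coelenterazine luminescence.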

[5] = Confirmatory qHTS for small molecule stabilizers of the endoplasmic reticulum resident proteome: Secreted ER Calcium Modulated Protein (SERCaMP) assay (AID 1508628);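 note: SH-SY5Y cells given compound 16 h then thapsigargin 100 nM for 4 h; series mostly up to about 76 µM; nearly all actives have a fitted effect of over 40% in size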
Method in brief: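 We seeded SH-SY5Y-GLuc-SERCaMP cells, added compounds (three concentrations in the primary run, eleven up to 76.6 uM in confirmation), incubated 16 h, depleted ER calcium with thapsigargin, and read luciferase 4 h later.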

[6] = Cell Viability qHTS for small molecule stabilizers of the endoplasmic reticulum resident proteome (AID 1508629); settings: cell viability counter-screen, 100 nM thapsigargin for final 4 h;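 note: potency is the fitted concentration of half-maximal effect; compound exposure about 46 h in total before the viability read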
[7] = Validation qHTS assay for inhibitors of Activation Induced Cytidine Deaminase (AID): UDG Counterscreen signal (AID 1347427)
Method in brief: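 Counterscreen read of UDG activity (2 U/mL, 4/3x) in the FRET deamination format with AID (1 uM, 4/3x), DJC20/DJC23 substrates (250 nM, 4x), 4 h at room temperature. NaOH stop, fluorescence at 560 ex/665 em.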

[8] = target: Single-stranded DNA cytosine deaminase (Homo sapiens) (UniProt Q9GZX7); assay: Validation qHTS assay for inhibitors of Activation Induced Cytidine Deaminase (AID): AID signal (AID 1347429)
Method in brief: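 AID and UDG were combined and compounds added at final up to 114 uM, then DJC20/DJC23 FRET substrate was added for 4 hr at room temperature. NaOH was then added for 30 min before fluorescence was read at 540/590 nm.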

[9] = target: Calcium and integrin-binding protein 1 (Homo sapiens) (UniProt Q99828); assay: Validation qHTS for Identification of Calcium Integrin Binding protein 1 (CIB1) Competitor (AID 1508618)
Method in brief: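 CIB1-GST (1 uM final) incubated 15 min at room temperature with compounds (up to 114 uM), then FITC-labelled alphaIIb peptide (100 nM) added. FP read (Ex 480/Em 540) after 15 min, pH 7.4 buffer containing 5 mM CaCl2.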

[10] = target: Calcium and integrin-binding protein 1 (Homo sapiens) (UniProt Q99828); assay: Confirmatory qHTS for Identification of Calcium Integrin Binding Protein 1 (CIB1) Competitor (AID 1508617); note: nearly all actives have a fitted effect of over 65% in size; note: potency is the fitted concentration of half-maximal effect
Excerpt: Assay Provider: Ulhas P. Naik, PhD
Sidney Kimmel Medical College
Thomas Jefferson University, Philadelphia, PA
Primary function of platelets is to maintain hemostasis. At the site of vascular injury, platelets adhere to adhesive proteins such as collagen and von Willebrand factor. Adherent platelets are activated and generate soluble platelet agonists such as thrombin, ADP and thromboxane A2. Following exposure of circulating platelets to these agonists, results in platelet shape change, granule secretion and activation of platelet integrin alphaIIb-beta3. Ligand binding to activated integrin alphaIIb-beta3 triggers outside-in signaling, leading to platelet aggregation, stabilization of platelet plug, and clot retraction. Upon atherosclerotic plaque rupture also causes platelet plug formation, which underlies a number of cardiovascular diseases such as myocardial infraction and stroke. A number of anti-platelet drugs such as aspirin, clopidogrel, prasugrel, vorapaxar, and eptifibatide are currently available to prevent the thrombotic complications. However, these anti-platelet agents have several limitations including inherent variability in individual responses, developing resistance, and serious bleeding side effects. For these reasons they are not suitable for long-term protection. Based on the experiences with current anti-platelet drugs, it appears that the most useful therapeutic approach is to intersect the secondary responses such as integrin outside-in signaling or recruitment of platelets by TxA2 and secreted ADP. Compounds, which can largely preserve the primary hemostatic function of platelets but inhibit secondary response will be most desired therapeutic agents for treatment of cardiovascular disease.
CIB1 is a calcium integrin binding protein, which specifically interact with the alphaIIb subunit of integrin alphaIIb-beta3. Binding of CIB1 to alphaIIb regulates the outside-in signaling in platelets, which is needed for thrombus stabilization and thrombus growth. […] Therefore, we propose that discovery of a small molecule that can prevent the association of CIB1 and alphaIIb-beta3 will be a potential anti-platelet agent that can block the thrombus formation without undue effect on hemostasis.
To develop fluorescence polarization (FP) assay using fluorescently labeled alphaIIb peptide and CIB1 protein. Using FP assay characterize the binding affinity, competitive inhibition, and acceptable Z factor (0.5 to1) in order to perform the HTS to identify small molecule compound that can prevent CIB1 binding to platelet integrin alphaIIb-beta3. Active compounds were re-acquired and validated using confirmatory and counterscreens.
[1] […]
7; Detection; Ex 480/ Em 540; ViewLux Fluorescence Read […]

Calcium and integrin-binding protein 1 (Homo sapiens), sequence (Q99828 whole entry, looked up): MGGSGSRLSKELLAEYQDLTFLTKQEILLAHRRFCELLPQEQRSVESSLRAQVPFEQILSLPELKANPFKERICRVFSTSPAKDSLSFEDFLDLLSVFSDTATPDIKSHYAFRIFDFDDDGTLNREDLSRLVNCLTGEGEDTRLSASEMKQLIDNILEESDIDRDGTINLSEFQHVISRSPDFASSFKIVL
Protein phosphatase 1D (Homo sapiens), sequence (O15297 whole entry, looked up): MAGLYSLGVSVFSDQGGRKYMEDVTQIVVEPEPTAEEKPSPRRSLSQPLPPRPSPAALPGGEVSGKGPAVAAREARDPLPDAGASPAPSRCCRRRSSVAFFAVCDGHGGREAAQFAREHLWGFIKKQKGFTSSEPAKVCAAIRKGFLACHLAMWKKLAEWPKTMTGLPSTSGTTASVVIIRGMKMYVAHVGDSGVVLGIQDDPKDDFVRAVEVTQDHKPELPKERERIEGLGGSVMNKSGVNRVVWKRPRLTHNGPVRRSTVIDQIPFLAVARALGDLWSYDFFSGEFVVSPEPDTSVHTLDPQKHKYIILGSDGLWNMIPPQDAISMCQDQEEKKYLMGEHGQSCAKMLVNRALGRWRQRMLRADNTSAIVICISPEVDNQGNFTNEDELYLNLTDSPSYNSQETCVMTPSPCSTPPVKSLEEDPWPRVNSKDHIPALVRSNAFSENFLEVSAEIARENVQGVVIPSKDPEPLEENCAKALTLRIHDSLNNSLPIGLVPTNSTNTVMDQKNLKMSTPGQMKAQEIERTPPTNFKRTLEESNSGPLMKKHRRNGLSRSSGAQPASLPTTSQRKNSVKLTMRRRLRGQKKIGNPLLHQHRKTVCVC
Single-stranded DNA cytosine deaminase (Homo sapiens), sequence (Q9GZX7 whole entry, looked up): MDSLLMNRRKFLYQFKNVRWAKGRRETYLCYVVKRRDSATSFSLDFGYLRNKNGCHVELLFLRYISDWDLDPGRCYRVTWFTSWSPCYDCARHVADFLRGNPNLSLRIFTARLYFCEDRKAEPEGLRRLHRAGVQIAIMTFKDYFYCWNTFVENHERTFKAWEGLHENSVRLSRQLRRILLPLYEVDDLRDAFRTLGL

Q: With Cc1ccc(NC(=O)c2ccc(CN3CCN(C)CC3)cc2)cc1Nc1nc(-c2cccnc2)cs1 as the compound, how does the Potency [1] read?
A: inactive

Q: For CCNC(=O)c1noc(-c2cc(C(C)C)c(O)cc2O)c1-c1ccc(CN2CCOCC2)cc1, which Potency [1] is on record?
A: inactive

Q: Which Potency [1] does the source give for COC(=O)[C@H](c1ccccc1Cl)N1CCc2sccc2C1 here?
A: inactive

Q: Which Potency [1] does the source give for CC(C)(C)c1[nH]cnc1C=c1[nH]c(=O)c(=Cc2ccccc2)[nH]c1=O here?
A: inactive

Q: Which results are given for C[C@@H]1C[C@H]2[C@@H]3CCC4=CC(=O)C=C[C@]4(C)[C@@]3(F)[C@@H](O)C[C@]2(C)[C@@]1(O)C(=O)CO?
A: outcome [2]: inactive; outcome [3]: inactive; Potency [1]: inactive

Q: For COc1ccc(-c2nc3ccc(C4=NNC(=O)CC4C)cc3[nH]2)cc1 (stereo not given), which outcome [2] is on record?
A: inactive

Q: And the outcome [3]?
A: inactive

Q: What about the Potency [1] of the same compound?
A: inactive

Q: For CC(C)c1c(C(=O)Nc2ccccc2)c(-c2ccccc2)c(-c2ccc(F)cc2)n1CC[C@H](O)C[C@@H](O)CC(=O)O, which Potency [1] is on record?
A: inactive

Q: For NC(=O)c1noc([C@H](CCCC2CCCCC2)CC(=O)NO)n1, which Potency [1] is on record?
A: inactive

Q: For O=C(CCCN1CCN(c2ccc(F)cc2)CC1)NC1c2ccccc2CSc2ccccc21 (stereo not given), which outcome [2] is on record?
A: inactive

Q: What about the outcome [3] of the same compound?
A: inactive

Q: And the Potency [1]?
A: inactive

Q: And the Potency [4]?
A: 39.8 µM (active)

Q: What about the Potency [5] of the same compound?
A: inactive

Q: And the Potency [6]?
A: 25.1 µM (active)

Q: Which outcome [2] does the source give for O[C@@H](COc1cccc2ncccc12)CN1CCN(C2c3ccccc3[C@@H]3[C@H](c4ccccc42)C3(F)F)CC1 (stereo not given in full) here?
A: inactive

Q: What about the outcome [3] of the same compound?
A: inactive

Q: What about the Potency [1] of the same compound?
A: inactive

Q: What about the Potency [4] of the same compound?
A: inactive

Q: With C[C@@H](O)[C@H]1C(=O)N2C(C(=O)OCOC(=O)C(C)(C)C)=C(SC3CN(C4=NCCS4)C3)[C@H](C)[C@H]12 as the compound, how does the Potency [1] read?
A: inactive

Q: With Cc1cnc(CNC(=O)c2c(=O)c3ccc(N4CCCN(C)CC4)nc3n3c2sc2ccccc23)cn1 as the compound, how does the Potency [1] read?
A: inactive

Q: For C=CCc1cccc(C=NNC(=O)CN2CCN(Cc3ccccc3)CC2)c1O, which outcome [7] is on record?
A: inactive

Q: What about the outcome [8] of the same compound?
A: inactive

Q: And the outcome [9]?
A: inactive

Q: What about the Potency [1] of the same compound?
A: inactive

Q: For O=C1NC(=O)C(=Cc2ccc(-c3ccc(F)cc3O)o2)S1, which Potency [1] is on record?
A: inactive

Q: With N[C@@H](CC(=O)N1CCn2c(nnc2C(F)(F)F)C1)Cc1cc(F)c(F)cc1F as the compound, how does the Potency [1] read?
A: inactive

Q: What does the source list for CCCCC[C@H](O)C=C[C@H]1[C@H](O)CC(=O)[C@H]1CC=CCCCC(=O)O?
A: outcome [2]: inactive; outcome [3]: inactive; Potency [1]: inactive

Q: With C[C@@H]1O[C@@H](O[C@H]2CC[C@@]3(C)[C@H](CC[C@@H]4[C@H]3C[C@@H](O)[C@]3(C)[C@@H](C5=CC(=O)OC5)CC[C@]43O)C2)C[C@H](O)[C@@H]1O[C@H]1C[C@H](O)[C@H](O[C@H]2C[C@H](O)[C@@H](O)[C@@H](C)O2)[C@H](C)O1 (stereo in doubt) as the compound, how does the Potency [1] read?
A: inactive

Q: What does the source list for CO[C@@H]1C(N(C)C(=O)c2ccccc2)C[C@H]2O[C@]1(C)n1c3ccccc3c3c4c(c5c6ccccc6n2c5c31)C(=O)NC4=O (stereo not given in full)?
A: Potency [10]: 15.8 µM (active); Potency [1]: 19.2 µM (active)

Q: For COc1ccnc(CS(=O)c2nc3ccc(OC(F)F)cc3[nH]2)c1OC (stereo not given), which outcome [2] is on record?
A: inactive

Q: And the outcome [3]?
A: inactive

Q: And the Potency [1]?
A: inactive

Q: With CC[C@H](NC(=O)[C@H](C)NC)C(=O)N1C[C@@H](O)C[C@H]1Cc1c(-c2[nH]c3cc(F)ccc3c2C[C@H]2C[C@H](O)CN2C(=O)[C@H](CC)NC(=O)[C@H](C)NC)[nH]c2cc(F)ccc12 as the compound, how does the Potency [1] read?
A: inactive

Q: With Cc1nc(C(=O)NCC(=O)O)c(O)c2ccc(Oc3ccccc3)cc12 as the compound, how does the Potency [10] read?
A: inactive

Q: Which Potency [1] does the source give for Cc1cccc(Nc2nc(N[C@@H]3CCCC[C@H]3N)ncc2C(N)=O)c1 here?
A: inactive

Q: With CN(C)c1nc(Cc2ccc(NC(=O)c3ccc(C(F)(F)F)cc3)cc2)nc(N(C)C)c1CC(=O)O as the compound, how does the Potency [1] read?
A: inactive

Q: What does the source list for C[C@H]1O[C@@H](n2cc(F)c(=O)[nH]c2=O)[C@H](O)[C@H]1O?
A: outcome [7]: inactive; outcome [8]: inactive; Potency [1]: inactive

Q: Which Potency [1] does the source give for O=C(Nc1ncc(SCCN2CCCC2)s1)[C@]1(c2ccc(S(=O)(=O)C3CC3)cc2)C[C@@H]1C1CCCCC1 here?
A: inactive

Q: For OC[C@H]1O[C@@H](OCCc2ccc(O)cc2)[C@H](O)[C@@H](O)[C@H]1O, which outcome [2] is on record?
A: inactive

Q: What about the outcome [3] of the same compound?
A: inactive

Q: And the Potency [1]?
A: inactive
